Calls of active or inactive are those of the source.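 Rule for the calls: active = z-score of at least 1.8 in each of two replicates, scored against plate mean and spread of sample wells; inactive = the rest.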

The experiment in a line: viability rescue of complex I mutant cybrids, primary screen, cell-based, galactose medium, ATP luminescence (AID 1645843).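 Note: positive z means more ATP and so rescue of galactose-driven cybrid death.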 The settings on record: complex I mutant cybrid cells, 72 h, active compounds read high.
As to `CCn1cc(CN(C(=O)c2cnc3ccccn3c2=O)C(C)C)cn1`, the z-score was 0.18 (inactive).

As for `Cn1ncc(NC(=O)Cn2ccc(-c3ccccc3C(F)(F)F)n2)n1`, the z-score was 1.12 (inactive).

On to `Clc1ccc(C(Cn2ccnc2)OCc2csc3c(Cl)cccc23)c(Cl)c1` (stereo not given), for which the z-score is 0.155 (inactive).

As for `CCn1ccnc1CN(C)Cc1ccc(-c2nc(C(F)(F)F)c(C)c(=O)[nH]2)cc1`, the z-score was 0.66 (inactive).

In the case of `O=c1cc(-c2ccccc2Cl)nc(-c2ccc(CN3CCC[C@@H](O)C3)cc2)[nH]1`, the z-score is -0.605 (inactive).

On to `Clc1cccn2c(-c3ccccc3OC3CCCC3)nnc12`, for which the z-score is 0.365 (inactive).

For the compound `COc1ccccc1-c1noc(C(C)n2cccn2)n1` (stereo not given), the z-score is -0.115 (inactive).

`CCC1(CC)CC1C(=O)N1CCC(n2cc(C(C)(C)O)nn2)CC1` (stereo not given): the z-score was -0.515 (inactive).

Regarding `CC(C)Cc1cn(C2CCN(C3CCCCCC3)CC2)nn1`, the z-score is -0.565 (inactive).

On to `C=C1C2(C(=O)N3CCCC(COC)C3)CCC(C2)C1(C)C` (stereo not given), for which the z-score was -0.525 (inactive).

As to `Cc1nn(C)cc1-c1ccnc(NC(CC(C)(C)C)c2cccnc2)n1` (stereo not given), the z-score is 1.75 (inactive).

Regarding `Cc1ccsc1-c1cccc(C(=O)c2nccn2C)c1`, the z-score was 0.225 (inactive).

As for `Cc1cc(N2CCC(Cn3cc(CN)nn3)CC2)nc(-c2ccccc2O)n1`, the z-score is -1.23 (inactive).

Regarding `COc1cccc(C(=O)N2CCC(n3cc(-c4ccccn4)nn3)CC2)c1`, the z-score is 0.785 (inactive).

As to `CC(C)Cc1cn(C2CCN(C(=O)CC3CCCCCC3)CC2)nn1`, the z-score was 2.74 (active).

As to `COC(=O)c1ccccc1C(=O)N1CCNC(=O)C1Cc1ccccc1` (stereo not given), the z-score was -0.485 (inactive).

In the case of `Cc1nc2cc(C(=O)N3CCN(C)C(=O)C3)ccc2s1`, the z-score is -0.24 (inactive).

Regarding `Cc1nn(C)c(C)c1-c1ccnc(N2CCC(C(=O)NCc3ccccn3)CC2)n1`, the z-score is 1.16 (inactive).

Take `CCC1(CC)CC1C(=O)N1CCC(n2cc(C3CC3)nn2)CC1` (stereo not given): the z-score was -0.51 (inactive).

Take `CCc1c(C(=O)N2CCCN(C(C)=O)CC2)csc1C`: the z-score was -0.54 (inactive).

For `CNCc1cn(C2CCN(CCC(C)CC(C)(C)C)CC2)nn1` (stereo not given), the z-score was -0.49 (inactive).

For the compound `CC(C)CCC(=O)N(C)CCCC1CCCC1`, the z-score is -0.145 (inactive).

As for `Cc1cc(N2CCCN(C(=O)Nc3nncs3)CC2)ccn1`, the z-score was -0.265 (inactive).

On to `CC(C)n1cc(-c2cc(C(=O)N3CCC(C)(C)C3)c3ccc(F)cc3n2)cn1`, for which the z-score was 0.14 (inactive).

Regarding `O=C(Nc1cccc(N2CCCC2=O)c1)c1cc(C(F)(F)F)ccc1Cl`, the z-score is -0.405 (inactive).

Turning to `Nc1ncc(-c2ccc(Cl)cc2Cl)cn1`, the z-score was -0.065 (inactive).

For `CC1(C(=O)N2CCC(n3cc(C(C)(C)C)nn3)CC2)CCCO1` (stereo not given), the z-score is -0.79 (inactive).

As to `Cc1ccc(CC(=O)Nc2ccnn2C2CCCCC2)cc1F`, the z-score is 0.325 (inactive).

As to `Cc1cc(CN2CCOC(CN)C2)ccc1OC1(C(=O)O)CCSCC1` (stereo not given), the z-score is -0.415 (inactive).

Turning to `O=C1NCCN(C(=O)c2ccc(Cl)cc2)C1Cc1ccccc1` (stereo not given), the z-score is 0.59 (inactive).

With `O=C(Nc1n[nH]c(-c2ccco2)n1)N1CCc2c([nH]c3ccccc23)C1`, the z-score was -0.135 (inactive).

`c1ccc(Cc2noc(-c3cccc4nccnc34)n2)cc1`: the z-score was 2.6 (active).

In the case of `CCCC[C@@H]1C[C@@H]1C(=O)N1CCC(n2cc(C3CCCCC3)nn2)CC1`, the z-score was 1.86 (inactive).

In the case of `Cc1cc(C(F)(F)F)nc(CNC(=O)c2ccc3nccnc3c2)n1`, the z-score is -0.69 (inactive).

With `Cc1nsc(NC(=O)N2CCCN(c3ccccc3)CC2)n1`, the z-score is -0.19 (inactive).

In the case of `COc1ccc(CCC(C)NC2CC(C)(C)NC(C)(C)C2)cc1` (stereo not given), the z-score was -0.505 (inactive).

`CCN(CC)C(=O)c1cc(-c2cnc(C(C)C)nc2)nc2c(C)cccc12`: the z-score was -1.09 (inactive).

As for `O=C(CC1CCCCCC1)N1CCC(Cn2cc(CO)nn2)CC1`, the z-score was -0.5 (inactive).

Consider `OC[C@H](Cc1ccccc1)NC1CCCCCC1`, for which the z-score is -0.555 (inactive).

On to `CCCC(CCC)C(=O)N1CCC(n2cc(C(C)O)nn2)CC1` (stereo not given), for which the z-score was -0.47 (inactive).

(Values after PubChem BioAssay.)
